From PubChem BioAssay come the findings set out here.

SMILES strings stand for the structures. Calls of active or inactive are those of the source.

The target in the assay is NADPH oxidase 4 (Homo sapiens) (UniProt Q9NPH5). Description: compounds shifting NOX4 Amplex Red fluorescence – cell-based, HEK293-NOX4, tetracycline-induced, NOX inhibitor project, primary screen (AID 1160). Conditions: HEK293-NOX4, Amplex Red H2O2 fluorescence, 45 min; higher = more signal, called active from +8 up or from −8 down.
NADPH oxidase 4 (Homo sapiens), sequence (Q9NPH5 whole entry, looked up): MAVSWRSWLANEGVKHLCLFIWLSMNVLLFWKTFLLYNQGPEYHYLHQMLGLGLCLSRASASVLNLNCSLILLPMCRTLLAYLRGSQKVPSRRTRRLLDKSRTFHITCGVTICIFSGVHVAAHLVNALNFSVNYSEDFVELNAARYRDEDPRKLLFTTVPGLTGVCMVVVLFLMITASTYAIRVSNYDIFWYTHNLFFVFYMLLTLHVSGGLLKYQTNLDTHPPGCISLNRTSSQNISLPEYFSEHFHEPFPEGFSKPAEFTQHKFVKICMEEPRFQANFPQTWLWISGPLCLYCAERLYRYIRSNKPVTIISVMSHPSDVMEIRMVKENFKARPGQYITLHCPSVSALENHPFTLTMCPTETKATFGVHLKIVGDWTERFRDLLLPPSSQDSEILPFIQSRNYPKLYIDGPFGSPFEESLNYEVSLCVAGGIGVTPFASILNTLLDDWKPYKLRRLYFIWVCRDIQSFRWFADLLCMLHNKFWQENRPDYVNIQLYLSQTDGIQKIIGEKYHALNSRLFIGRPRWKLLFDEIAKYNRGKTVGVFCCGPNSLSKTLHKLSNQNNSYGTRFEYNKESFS
With `Cc1ccccc1C(O)C1C=CC2C(=O)N(c3ccccc3)C(=O)C2N1Nc1ccccc1F` (centres undefined), the z-score is -5.43 (inactive).
Consider `COC(=O)[C@@]1(CCS(=O)(=O)c2ccccc2)N=C(c2ccc(OCCCO)cc2)O[C@H]1c1ccccc1N=[N+]=[N-]`, for which the z-score was 1.02 (inactive).
For the compound `C=C(CCCC)C(=O)CC[C@H](OC(=O)c1cccnc1)c1ccc(CO)o1`, the z-score is 0.532 (inactive).
As to `COCCOC(=O)N1C(=O)[C@@]2(c3cc(C#CC4(O)CCCCCC4)ccc31)[C@H](c1ccc(OCCO)cc1)N1[C@H](c3ccccc3)[C@H](c3ccccc3)OC(=O)[C@H]1[C@@H]2C(N)=O`, the z-score is 0.847 (inactive).
Turning to `CN(C)C(=O)[C@]1(Cc2ccccc2)N=C(c2ccc(OCCCO)cc2)O[C@@H]1c1ccccc1`, the z-score is -0.372 (inactive).
As for `COc1ccc(C#Cc2ccc3c(c2)[C@]2(C(=O)N3)[C@H](C(=O)Nc3nc4ccccc4s3)[C@H]3C(=O)O[C@H](c4ccccc4)[C@H](c4ccccc4)N3[C@@H]2c2ccc(OCCO)cc2)cc1`, the z-score was 0.0813 (inactive).
Regarding `CCOC(=O)C[C@H]1[C@H](OC(=O)c2ccc(C(=O)c3ccccc3)cc2)[C@@H](NC(=O)c2ccc3ccccc3c2)c2cc(OCCCO)ccc2N1C(=O)c1ccc2ccccc2n1`, the z-score was 0.0963 (inactive).
Take `CN(C)CCCCNC(=O)[C@H]1C[C@H]2C(=O)N[C@@H](Cc3ccccc3)C(=O)N2[C@H]1c1cccc(OCCO)c1`: the z-score is 0.863 (inactive).
For `C=C(CC1([C@@H](NP(=O)(c2ccccc2)c2ccccc2)[C@H]2C[C@@H]2CCN(C(=O)OCC)S(=O)(=O)c2ccc(C)cc2)CC1)c1ccccc1`, the z-score was -1.66 (inactive).
